# Experimental data: PubChem BioAssay AID1021 (Emory University Molecular Libraries Screening Center, 2008)
# Hit rate of the full screen: of about 220,000 compounds, about 2,100 (0.95%) were called active. Many of the other results were omitted from the sample, so actives are more common in it than they were. A number with no mark means an inactive call.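 Rule for the calls: active = compounds that cut the binding signal by more than half at the single screening dose; inactive = the rest.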
# Biological target: Induced myeloid leukemia cell differentiation protein Mcl-1 (Homo sapiens) (UniProt Q07820)
# Sequence (Q07820 whole entry, looked up): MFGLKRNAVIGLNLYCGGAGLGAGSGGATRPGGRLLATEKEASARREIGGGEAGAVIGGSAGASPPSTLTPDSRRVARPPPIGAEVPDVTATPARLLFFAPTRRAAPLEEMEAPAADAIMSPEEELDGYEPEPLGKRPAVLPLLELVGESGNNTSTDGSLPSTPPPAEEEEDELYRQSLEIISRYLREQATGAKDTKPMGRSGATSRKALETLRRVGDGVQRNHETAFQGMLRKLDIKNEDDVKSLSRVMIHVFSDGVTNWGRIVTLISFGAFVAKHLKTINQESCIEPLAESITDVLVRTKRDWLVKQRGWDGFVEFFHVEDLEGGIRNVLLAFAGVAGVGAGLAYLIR
# Experiment: disruptors of Mcl-1 and Bid BH3 peptide – biochemical, TR-FRET, 1536-well, primary screen (AID 1021);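 note: His-tagged Mcl-1 with europium anti-His antibody binding Bid BH3 peptide; 0% = Mcl-1 plus peptide wells and 100% = peptide-only wells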
# Conditions: TR-FRET Mcl-1/Bid-Dy647 peptide binding, at 21.7 µM, active compounds read high
row,Structure (SMILES),inhibition
1,O=C(Cc1ccccc1[N+](=O)[O-])N1CCN(Cc2ccc3c(c2)OCO3)CC1,-23.7%
2,O=C(Cc1ccccc1)N1CCN(C2CCCCCC2)CC1,17%
3,COc1ccccc1CN1CCN(C(=O)Cc2ccccc2)CC1,68% (active)
4,O=c1c2ccccc2nc(/C=C/c2ccco2)n1-c1ccccc1O,-66%
5,O=C(c1cc2nc(-c3ccccc3)cc(-c3ccccc3)n2n1)N1CCC2(CC1)OCCO2,12.9%
6,O=C(O)COc1ccccc1/C=C1\C(=O)NC(=O)N(CCC2=CCCCC2)C1=O,2.6%
7,COc1ccc(C(=O)C2CCCN(Cc3ccc(C)s3)C2)cc1OC (stereo not given),-15%
8,CNC(=O)O/N=C(\N)Cc1csc2ccc(Cl)cc12,-11.9%
9,CC(=O)Cc1ccc(OC(C)C)cc1,29.9%
10,CCc1nnc(NS(=O)(=O)c2ccc(N=Cc3c(O)n(-c4ccccc4)c(=O)[nH]c3=O)cc2)s1,-3.62%
11,CN1CCN(Cc2ccccc2C(F)(F)F)CC1,-13%
12,CC1=C2C(=O)C3C(CC=C4CC(OC5OC(O)C(O)C(O)C5CO)CCC43C)C2CCC12OC1CC(C)CNC1C2C (stereo not given),-4.26%
13,CN1CCN(Cc2ccc(OC(F)(F)F)cc2)CC1,56.4% (active)
14,CCOP(=O)(OCC)C(NC(=O)NC)C(N)=O (stereo not given),-3.96%
15,Cc1cccc(N2C(=O)NC(=O)/C(=C\c3cnn(-c4ccccc4)c3)C2=O)c1,-15.1%
16,O=C1NC(=O)N(c2ccc(F)cc2)C(=O)/C1=C/c1ccc2c(c1)CCCN2Cc1ccccc1,74.2% (active)
17,CC1CCCCN1Cc1cccnc1 (stereo not given),49.3%
18,O=C1NC(=O)N(c2ccccc2)C(=O)/C1=C/c1ccc([N+](=O)[O-])s1,-21.7%
19,COc1ccc(-n2c(O)c(C(C)=Nc3ccc4c(c3)CCC4)c(=O)[nH]c2=O)cc1,-2.41%
20,CCOc1ccc(CN(CCCl)CCCl)cc1C(=O)OC,63.2% (active)
